Yeast superoxide: yeast age-related superoxide inhibition as caloric restriction mimetic | AID 2690 | 330,000 tested, 0.18% active | superoxide response (% of plate mean), % at 10 µM | S. cerevisiae aged cells, superoxide DHE fluorescence; hits give low values;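 active = superoxide response under a set limit, about three screen SD below normal, cut at about 65% in these data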;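 note: yeast aged for seven days with compound at 30 °C before DHE staining; 100% = average MFI of all compound-treated wells on the plate with controls excluded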
PfM18AAP inh: blocks P. falciparum M18 aspartyl aminopeptidase | recombinant PfM18AAP, H-Glu-NHMec fluorogenic cleavage | inhibition, % at 7.35 µM | 290,000 tested, 1.2% active;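 active = inhibition above the campaign mean inhibition over all tested compounds plus 3 SD, cut at about 28% in these data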;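 note: 0% = plate median of test compound wells and 100% = 2 mM ZnCl2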
APOBEC3A inh: inhibitors of human APOBEC3A DNA deaminase; 330,000 tested, 0.41% active; AID 493011; recombinant A3A, FAM/TAMRA ssDNA deamination fluorescence; inhibition, % at 20 µM;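 active = at least 40% inhibition at 20 µM here, with at most 30% in a related deaminase screen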;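 note: plate controls were A3A with DMSO for no effect and wells lacking A3A enzyme for full effect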
Target sequence (P31941 whole entry, looked up): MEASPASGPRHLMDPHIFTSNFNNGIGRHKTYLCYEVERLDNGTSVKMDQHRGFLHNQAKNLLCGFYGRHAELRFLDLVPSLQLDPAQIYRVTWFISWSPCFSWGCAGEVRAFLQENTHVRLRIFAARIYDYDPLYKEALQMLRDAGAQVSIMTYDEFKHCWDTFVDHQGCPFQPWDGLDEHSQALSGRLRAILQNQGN
APOBEC3G inh: inhibitors of human APOBEC3G DNA deaminase. Q9HC16. recombinant A3G, ssDNA deamination FAM/TAMRA fluorescence. inhibition, % at 20 µM. 330,000 tested, 0.28% active. AID 493012;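 active = inhibition of at least 40% at 20 µM, with no more than 30% in the related APOBEC3A deaminase screen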;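 note: plate controls were DMSO wells with A3G for no effect and wells lacking A3G enzyme for full effect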
Target sequence (Q9HC16 whole entry, looked up): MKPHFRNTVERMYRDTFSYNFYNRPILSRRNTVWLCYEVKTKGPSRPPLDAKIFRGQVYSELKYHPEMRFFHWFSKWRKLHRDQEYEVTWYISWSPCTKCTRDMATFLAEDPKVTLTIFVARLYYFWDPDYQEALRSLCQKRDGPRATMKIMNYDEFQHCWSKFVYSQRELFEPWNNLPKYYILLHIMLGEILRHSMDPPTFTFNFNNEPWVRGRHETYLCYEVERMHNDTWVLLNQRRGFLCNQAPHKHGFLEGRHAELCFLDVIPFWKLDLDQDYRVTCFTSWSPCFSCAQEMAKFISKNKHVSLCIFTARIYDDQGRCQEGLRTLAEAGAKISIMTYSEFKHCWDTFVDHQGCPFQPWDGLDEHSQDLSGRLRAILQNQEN
ALR inh: inhibitors of human sulfhydryl oxidase ALR | inhibition, % (no concentration beside the values) | P55789 | 290,000 tested, 3.8% active | purified ALR, DTT oxidation, H2O2 HRP-luminol luminescence;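 active = mean replicate inhibition above about 79%, with every replicate also reaching it, limit read from the data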
Target sequence (P55789 whole entry, looked up): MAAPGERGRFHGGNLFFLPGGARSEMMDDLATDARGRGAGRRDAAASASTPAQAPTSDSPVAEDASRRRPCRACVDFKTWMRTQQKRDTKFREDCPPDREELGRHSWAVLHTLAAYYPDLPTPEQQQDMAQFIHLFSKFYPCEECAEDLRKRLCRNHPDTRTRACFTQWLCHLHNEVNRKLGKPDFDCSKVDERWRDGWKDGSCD
CendR NRP1 mod: NRP-1/CendR interaction modulation; O14786; FAM-RPARPAR peptide binding to NRP-1, fluorescence polarization; inhibition, % at 25 µM; 360,000 tested, 0.85% active; AID 602438;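 active = inhibition or corrected inhibition above about 18%, plus a signal ratio from 0.5 to 1.5, limit read from the data, passing the limit was not always enough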
APOBEC3A confirm: APOBEC3A (human) deaminase inhibition, confirmed | 1,400 tested, 63% active | shares compounds with APOBEC3A inh | recombinant A3A, ssDNA deaminase UDG fluorescence assay | inhibition, % at 20 µM | AID 493151;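 active = inhibition reaching a set limit, 80% of the first screen's cutoff, at 20 µM in any replicate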;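 note: plate controls were DMSO wells with A3A for no effect and wells lacking A3A enzyme for full effect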
UDG ctr A3A: counter-screen for APOBEC3A inhibitors: UDG; shares compounds with APOBEC3A inh; UDG counterscreen, FAM/TAMRA uracil oligo fluorescence; inhibition, % at 20 µM; 1,000 tested, under 10 active; AID 504714; call rule not given here
Numbers without * were called inactive; nt = not tested or not shown. Shown are actives, neighbours in structure and some others; about 5.2% of the full set was active somewhere.

SMILES | Yeast superoxide | PfM18AAP inh | APOBEC3A inh | APOBEC3G inh | ALR inh | CendR NRP1 mod | APOBEC3A confirm | UDG ctr A3A
N#Cc1cccc(NC(=O)Cn2c3[n+](c4ccc(C(F)(F)F)cc42)CCCCC3)c1 | 91.2 | 0.3 | 41.7* | 28.3 | -13.3 | -7.6 | 59.8* | -2.6
CCC1(CC)C(=O)N(C)C(=O)NC1=Nc1ccccc1 | 95.0 | -5.7 | -1.5 | -2.2 | 0.0 | 2.0 | nt | nt
COCc1cc(C)nc(N2CCCCC2)c1C#N | 111.8 | -2.1 | -9.4 | -8.8 | -2.8 | -3.9 | nt | nt
Cn1cnc(C(=O)N2CCN(C(=O)OC(C)(C)C)CC2)c1C(=O)N1CCN(C(=O)OC(C)(C)C)CC1 | 114.8 | nt | 46.2* | 8.5 | 2.7 | 11.8 | 64.5* | -0.1
O=C(CCNC(=O)c1ccc([N+](=O)[O-])cc1)Nc1nccs1 | 116.2 | -19.4 | 46.7* | 13.5 | -1.4 | -4.9 | 2.2 | nt
CCCCN(C)Cc1cc(=O)oc2cc3c(cc12)CCCC3 | 115.1 | -10.7 | -3.9 | -5.6 | -1.3 | -12.7 | nt | nt
CC(C)C[C@H](NC(=O)Nc1cccc(Cl)c1)C(=O)O | 91.5 | 2.2 | -1.4 | -4.5 | -9.6 | 0.8 | nt | nt
O=C(NCc1ccc2c(c1)OCO2)C1Cc2ccccc2CN1C(=O)c1ccco1 (stereo not given) | 89.3 | -0.8 | 0.7 | -4.8 | 1.6 | 5.6 | nt | nt
O=C(Nc1nc2ccc(F)cc2s1)c1ccccn1 | 97.0 | 6.5 | 0.1 | -0.8 | 44.6 | nt | nt | nt
CC1Cc2nc(SCC(=O)Nc3ccc4c(c3)OCO4)n(-c3ccc(F)cc3)c(=O)c2S1 (stereo not given) | 108.6 | nt | -0.6 | -0.4 | -1.3 | -0.1 | nt | nt
COC(=O)c1cnn(-c2ccccc2)c1N | 104.5 | 3.5 | 0.4 | -4.1 | nt | -0.5 | nt | nt
COc1ccc(NC(=O)CSc2nnc(-c3ccncc3)n2CC2CCCO2)c(OC)c1 (stereo not given) | 98.8 | -7.5 | 1.7 | 0.3 | -3.6 | -4.0 | nt | nt
S=C(NCCSCc1ccccc1Cl)Nc1ccccc1 | 104.9 | 2.9 | -23.1 | -8.6 | -10.4 | 6.4 | nt | nt
COc1ccc(C(=O)C[N+]2(C)CCOCC2)cc1 | 100.6 | 2.5 | 64.2* | 20.1 | -2.5 | 14.5 | 67.0* | -2.3
Cc1cccc(OCCSc2ncnc3nc[nH]c23)c1 | 104.1 | -1.0 | 0.9 | -3.5 | 30.1 | 7.4 | nt | nt
C[N+](C)(C)CCOC(=O)C1(c2ccccc2)CCCC1 | 94.8 | 8.6 | 59.7* | 16.3 | -9.5 | 3.1 | 76.3* | -1.9
CCn1c(CNC(=O)c2ccco2)nnc1SCC(=O)c1ccc(F)cc1 | 98.2 | 3.9 | -1.7 | -6.2 | nt | 8.3 | nt | nt
COc1ccc(-c2csc(NC(=O)CCCc3nc4ccccc4c(=O)[nH]3)n2)cc1OC | 103.5 | nt | 25.2 | -1.6 | -1.7 | -0.4 | nt | nt
O=C(COC(=O)c1ccc(S(=O)(=O)N2CCc3ccccc3C2)cc1)NC1CCS(=O)(=O)C1 (stereo not given) | 81.2 | -3.9 | 12.1 | -6.2 | -3.8 | -13.5 | nt | nt
COc1ccc(OC)c(NS(=O)(=O)c2cccs2)c1 | 89.1 | 12.8 | 61.6* | -4.5 | -7.9 | -11.6 | -1.3 | 2.8
CC(C)NC(=O)c1c(CSc2ccc(Cl)cc2)noc1C(=O)NCc1ccccc1 | 95.5 | nt | -2.1 | -5.6 | -10.9 | 13.1 | nt | nt
C=CCOc1ccc(C(c2c(C(=O)O)[nH]c3ccccc23)c2c(C(=O)O)[nH]c3ccccc23)cc1 | 115.5 | 2.4 | 54.7* | 24.2 | 10.1 | -104.1 | 41.0* | -3.3
Cc1n[nH]c(C)c1SCC(=O)Nc1ccc(F)cc1 | 95.9 | -7.4 | -5.1 | -9.1 | 70.7 | -4.5 | nt | nt
O=C(Cc1ccc(S(=O)(=O)N2CCOCC2)s1)Nc1nc2c(s1)CCCC2 | 100.7 | 9.4 | 77.6* | 18.9 | -9.1 | -41.5 | 73.0* | 0.8
CCC(CC)C(=O)OCC(=O)Nc1ccc(S(=O)(=O)N2CCOCC2)cc1OC | 99.4 | -0.7 | 0.5 | -2.2 | 1.6 | 1.3 | nt | nt
SMILES | Yeast superoxide | PfM18AAP inh | APOBEC3A inh | APOBEC3G inh | ALR inh | CendR NRP1 mod | APOBEC3A confirm | UDG ctr A3A
CCn1c(SCC(=O)Nc2cccc(OC)c2)nc2ccccc2c1=O | 107.3 | 6.2 | 5.0 | 10.6 | -13.6 | -0.3 | nt | nt
Cn1cnc(C(=O)N2CCN(c3ccccc3)CC2)c1C(=O)N1CCN(c2ccccc2)CC1 | 97.2 | nt | 58.8* | 16.0 | 54.2 | -9.0 | 67.2* | 2.1
c1ccc2c(c1)nc(N1CCCCCC1)c1ccccc12 | 109.5 | 1.3 | 66.9* | 12.2 | nt | 2.9 | 66.8* | -2.3
COc1ccc(S(=O)(=O)N2CCN(c3ncccn3)CC2)cc1 | 86.4 | nt | -2.9 | -4.5 | -11.7 | -4.2 | nt | nt
CC(C[N+](C)(C)C)OC(=O)C1(c2ccccc2)CCCC1 (stereo not given) | 96.9 | -6.0 | 44.5* | 13.5 | -2.9 | -4.5 | 65.7* | -3.4
COc1ccc(-c2nnc(SCC(=O)NCCC(C)C)nc2-c2ccc(OC)c(OC)c2)cc1OC | 106.3 | 3.4 | -5.7 | -8.7 | -6.1 | 1.4 | nt | nt
COc1ccccc1OCCSc1nnc(CNC(=O)c2ccco2)n1C | 91.5 | 1.3 | 47.8* | 5.8 | nt | 8.1 | 27.1 | nt
Cc1cccc(C(=O)OCC(=O)NCCCc2ccccc2)c1O | 101.7 | -1.9 | -0.2 | -1.0 | nt | -9.6 | nt | nt
COc1ccc2c(c1OC)C(=O)N(c1ccc(OCc3ccccc3)cc1)C2=O | 106.5 | -11.9 | -5.6 | 3.4 | 1.5 | 4.1 | nt | nt
COCCNC(=S)Nc1ccc([N+](=O)[O-])cc1C | 93.5 | 6.0 | -2.3 | -10.1 | nt | 3.0 | nt | nt
O=S(=O)(Nc1ccon1)c1ccc(Br)s1 | 93.5 | -13.8 | 76.0* | -4.8 | -5.4 | -16.3 | -2.0 | -2.6
CCN1C(=NCC2CC2)N[C@@H](c2ccccc2)C(C(=O)OC)=C1C | 100.7 | nt | 45.6* | 11.8 | -1.9 | -2.5 | 79.7* | 3.9
O=c1[nH]c(N/N=C/c2cc3c(cc2[N+](=O)[O-])OCO3)nc2ccccc12 | 91.1 | 0.9 | 43.8* | 16.1 | nt | -13.4 | 70.8* | -4.1
CCOc1ccc(CC(=O)NC2CC(C)(C)N(C)C(C)(C)C2)cc1OCC | 104.4 | nt | -2.4 | -5.5 | -3.2 | -3.9 | nt | nt
COc1ccccc1C(=O)NCCC(=O)NCCOc1ccccc1 | 96.8 | -8.5 | -1.5 | -4.8 | 5.0 | 5.8 | nt | nt
COC(=O)c1c(Sc2ccccc2)c2ccccc2n1C | 108.9 | 7.2 | 58.3* | 11.2 | 2.5 | -6.7 | 81.7* | 1.7
S=C(NCCc1ccccn1)Nc1ccc(Cl)cc1 | 95.2 | -6.1 | 2.7 | -7.9 | 2.2 | -11.6 | nt | nt
COc1ccc(CNC(=O)Cn2nc(C(F)(F)F)cc2C)cc1 | 90.4 | 2.9 | 1.2 | -2.1 | 0.0 | 0.0 | nt | nt
CCN1C(=NCc2cc(OC)c(OC)c(OC)c2)N[C@@H](c2ccccc2)C(C(=O)OC)=C1C | 99.1 | nt | 44.5* | 10.9 | -2.8 | 7.2 | 67.7* | 0.1
Cn1cccc2[nH]c(=O)nc1-2 | 98.1 | 3.5 | 77.6* | 10.6 | -0.9 | -8.3 | 20.4 | nt
CC(C)COC(=O)N1CC(O)CC1C(=O)Nc1ccc2c(c1)OCO2 (stereo not given) | 95.7 | nt | 53.5* | 23.1 | nt | 5.2 | 80.9* | -0.6

Screening results deposited in PubChem by several laboratories.
